Only some compounds are listed: those with a hit (about 1.2% of all), similar ones and a draw of the others.
CtBP-E1A inh = blocks the CtBP interaction with E1A | AlphaScreen GST-E1A/His-CtBP binding, 1536-well; hits give low values | activity change, % (no concentration beside the values) | 340,000 compounds, 0.49% hits | AID 651724
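Homogeneous bead-based format: GST-tagged E1A captured on glutathione donor beads, His-tagged CtBP on nickel acceptor beads; compounds precede bead addition by 2 h at 37 °C.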
CCT modulator = cytosolic chaperonin activity modulation | purified chaperonin ATPase assay, HTRF ADP detection, 30 min | 360,000 compounds, 0.3% hits | activity change, % (concentration not given with the values), hits read low; in the data active means activity change below about -30%
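Enzyme 40 or 20 nM (batch-dependent) in Tris pH 7.4/KCl/MgCl2/DTT; cpd 76 uM single point; ATP 10 uM; 30 min 37 °C; Transcreener ADP HTRF detection, 30 min RT; ratio 665/615.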
Six1-Eya2 inh = blocks human Six1 binding to Eya2 | Q15475+O00167 | AlphaScreen GST-Six1/His-Eya2 binding, biochemical; hits give low values | activity change, % (no concentration beside the values) | 360,000 compounds, 0.56% hits | AID 651725
Target sequence (O00167 whole entry, looked up): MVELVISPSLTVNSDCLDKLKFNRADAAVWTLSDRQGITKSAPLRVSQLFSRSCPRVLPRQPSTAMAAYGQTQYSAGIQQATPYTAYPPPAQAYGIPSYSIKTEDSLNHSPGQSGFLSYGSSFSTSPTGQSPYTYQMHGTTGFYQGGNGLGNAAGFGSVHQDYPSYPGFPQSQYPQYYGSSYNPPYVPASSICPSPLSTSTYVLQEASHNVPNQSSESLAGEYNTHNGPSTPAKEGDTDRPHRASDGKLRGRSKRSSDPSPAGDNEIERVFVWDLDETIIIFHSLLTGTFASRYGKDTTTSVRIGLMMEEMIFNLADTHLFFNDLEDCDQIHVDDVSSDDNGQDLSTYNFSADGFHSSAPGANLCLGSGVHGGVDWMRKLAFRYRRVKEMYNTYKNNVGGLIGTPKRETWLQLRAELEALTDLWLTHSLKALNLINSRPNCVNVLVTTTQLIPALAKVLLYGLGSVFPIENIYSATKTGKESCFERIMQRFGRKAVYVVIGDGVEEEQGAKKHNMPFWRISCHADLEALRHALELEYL
Target sequence (Q15475 whole entry, looked up): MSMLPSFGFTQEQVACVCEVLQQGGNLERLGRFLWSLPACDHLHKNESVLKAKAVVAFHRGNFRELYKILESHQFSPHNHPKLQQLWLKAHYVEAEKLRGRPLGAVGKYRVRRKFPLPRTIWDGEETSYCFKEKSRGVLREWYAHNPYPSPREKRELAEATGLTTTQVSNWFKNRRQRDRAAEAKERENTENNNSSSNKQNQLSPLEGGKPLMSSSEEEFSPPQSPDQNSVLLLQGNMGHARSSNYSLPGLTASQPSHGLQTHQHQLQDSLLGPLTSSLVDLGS
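AlphaScreen with GST-Six1 and His-Eya2 (5X mix: 250 nM and 500 nM), glutathione donor and nickel acceptor beads; buffer 50 mM Tris pH 8.0, 300 mM NaCl, 1 mM TCEP; 1 h at 37 C in the dark.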
Akt phos inh = inhibitors of Akt phosphorylation | Neuro2A IGF-stimulated pAkt S473 HTRF, 20 min; hits give low values | activity change, % for hits at 50 µM | 360,000 compounds, 0.32% hits | AID 651550; in the data active means activity change below about -80%; inconclusive means mostly about -51% to -80%
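Neuro2A cells in DMEM with 0.5% FBS, overnight at 37 deg C, given compound at single 50 µM final, then IGF (6 nM final) for 20 min at 37 deg C. Lysed; phospho-Akt Ser473 by HTRF after 24 h, 665/615 ratio.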
Of the large screens only hits and unclear results are named; the others gave an inactive call. Unless noted, no stated cut-off is given here; in the data, active means activity change below about -65%; inconclusive means mostly about -30% to -63%; inactive means weaker than that.

O=[N+]([O-])c1ccc(SCc2ccncc2)nc1	none (no result: CtBP-E1A inh)
c1ccc(CSc2ccc(-c3ccccn3)nn2)cc1	CtBP-E1A inh inconclusive, Six1-Eya2 inh -90.8
Cc1noc(C)c1C(=O)NC1=NCCS1	none
O=C(O)c1cc(N2C(=O)C3CC=CCC3C2=O)ccc1NCc1cccnc1 (stereo not given)	Akt phos inh -116%
COc1ccccc1-c1coc2cc(OC(=O)/C=C/c3ccccc3)ccc2c1=O	CtBP-E1A inh -68
Oc1ccc(N=Nc2ccccc2C(F)(F)F)c2cccnc12	none (no result: CtBP-E1A inh)
Cn1cnnc1SCC(=O)Nc1ccc(S(=O)(=O)N2CCCC2)cc1	none
CCC(C)n1nnc2c(=O)oc3ccccc3c21 (stereo not given)	Akt phos inh -91.7%
OC(CN1CCN(c2cccc(Cl)c2)CC1)C(c1ccccc1)c1ccccc1 (stereo not given)	CCT modulator -44.0
CCN(CC)C(=O)CSc1nc2cc3c(cc2c(=O)n1Cc1ccco1)OCO3	CCT modulator -33.7
COc1ccc(S(=O)(=O)N2CCN(c3nn(C)c(=O)n(C)c3=O)CC2)cc1	none
CCCc1[nH]nc2c1C(Cc1ccccc1)C(C#N)=C(N)O2 (stereo not given)	Akt phos inh -105.7%
Oc1ccc(Cl)cc1N=Nc1ccccc1	none (no result: CtBP-E1A inh)
C[C@@H]1CN([C@@H](C)CO)C(=O)c2cc(Br)cnc2O[C@H]1CN(C)C(=O)Nc1ccc2c(c1)OCO2	none
C/C(=N/NC(=O)c1ccc(C(C)(C)C)cc1)c1ccccn1	Six1-Eya2 inh -88.2
C/C(=N\NC(=O)c1cc(O)cc(O)c1)c1ccc(NC(=O)Cc2ccccc2)cc1	CtBP-E1A inh -89, Six1-Eya2 inh -89
CCCC1C2C(=O)N(c3ccccc3OC)C(=O)C2ON1c1ccccc1 (stereo not given)	Akt phos inh -110%
O=C(NCc1ccccc1)C1CCCN1S(=O)(=O)c1ccc(F)cc1 (stereo not given)	CtBP-E1A inh -81
Cn1ncc(Cl)c1C(=O)NC(=S)Nc1sc2c(c1C#N)CCCCC2	none
Nc1nc(-c2cc(O)ccc2[N+](=O)[O-])cc(-c2ccccc2)c1[N+](=O)[O-]	CtBP-E1A inh inconclusive, Six1-Eya2 inh inconclusive
Cc1cc(NC(=O)CSc2nnc(CNC(=O)c3ccc(C(C)(C)C)cc3)o2)no1	CtBP-E1A inh inconclusive, Six1-Eya2 inh -76
CCS(=O)(=O)N1CCC(C(=O)Nc2cccc(F)c2)CC1	CCT modulator -54 (no result: CtBP-E1A inh)
COC(=O)c1ccc(/C=C/C(=O)OCC(=O)Nc2sccc2C(N)=O)cc1	CtBP-E1A inh -69, Six1-Eya2 inh inconclusive
CN(C)c1ccc2c(c1)C(=NO)c1ccccc1-2	Six1-Eya2 inh -66
Cn1cc(CNC(=O)Nc2ccc3c(c2)OCO3)cn1	Akt phos inh -106%
O=C(N/N=C/c1ccncc1)c1sc2ccccc2c1Cl	CCT modulator -84, Six1-Eya2 inh inconclusive (no result: CtBP-E1A inh, Akt phos inh)
CC(C)(O)C#Cc1ccc(CN2CCC(n3nccc3NC(=O)C3CC3)CC2)cc1	none
O=C(CSc1ccc(-c2ccco2)nn1)N1CCCC1	none
CC(Oc1ccccc1)C(=O)Nc1nc(-c2ccncc2)cs1 (stereo not given)	none
CC(=NNC(=S)Nc1cccc(C)c1)c1ccccn1	Six1-Eya2 inh -81
COc1ccc(C2C3=C(CCCC3=O)Nc3nc(SCc4ccc(C(=O)O)cc4)nn32)cc1OC (stereo not given)	none
CCCCC1S/C(=N/N=C/c2ccco2)NC1=O (stereo not given)	CCT modulator -42
CCOC(=O)Cn1c(-c2cccnc2Cl)nc2cc(Cl)c(Cl)cc21	none
Cc1cc([N+](=O)[O-])cnc1Sc1nccn1C	none (no result: CtBP-E1A inh)
NS(=O)(=O)c1ccc(CNS(=O)(=O)c2cc(Cl)ccc2Cl)cc1	CCT modulator -38
COc1cccc(NC(=O)c2ccc(NC(=O)C3CC(=O)OC34CCCCC4)cc2)c1 (stereo not given)	CtBP-E1A inh -80, Six1-Eya2 inh inconclusive
O=C(COC(=O)/C=C/c1cccc(Br)c1)Nc1ccc(Cl)cn1	none
COc1ccccc1NC(=O)c1ccccc1NC(=O)c1ccccn1	none
CCCn1cnc2c(SCc3ccccc3Cl)nc(N)nc21	none
CCOC(=O)[C@]12CCCC=C1N(Cc1ccc(Cl)cc1Cl)C(=O)[C@H](CC(=O)NCc1cccc3ccccc13)C2	none
O=C(Cc1n[nH]c(=O)[nH]c1=O)N/N=C/c1ccccc1	none
Cc1cc(C(=O)CN2C(=O)NC(c3ccccc3)(c3ccccc3)C2=O)c(C)n1Cc1ccccc1	Akt phos inh -135.9%
COc1ccc(NC(=O)C2CC(=O)OC23CCCCC3)cc1 (stereo not given)	none
O=C(Nc1ccc(F)cc1)c1ccc2snnc2c1	none
O=C(O)C(Cc1cn[nH]n1)=NO	CCT modulator -51.3 (no result: CtBP-E1A inh)
CCCC1S/C(=N/N=C/c2ccco2)NC1=O (stereo not given)	none
CCN(CC)C(=O)[C@H]1CC(CC(=O)NCCN2CCOCC2)C(=O)N2CCc3c([nH]c4ccccc34)[C@]12C (stereo not given in full)	none
O=C(NN=C(c1ccccc1)c1ccccn1)c1ccccc1	Six1-Eya2 inh -68.2
OCCNCCOc1ccccc1F	Akt phos inh -107.3%
Oc1ccc2ccccc2c1/C=N/Nc1ccccc1	none
COc1ccccc1CN(C)C(=O)c1ccc(S(=O)(=O)Nc2c(C)n(C)n(-c3ccccc3)c2=O)cc1	none
Cc1ccc(C(C#N)c2ccc3c(C(F)(F)F)cc(C(F)(F)F)nc3n2)cc1 (stereo not given)	CtBP-E1A inh inconclusive, CCT modulator -45, Six1-Eya2 inh inconclusive
COc1ccc(NC(=O)NC(C)(C(F)(F)F)C(F)(F)F)cc1	CCT modulator -78.7
Cc1ccc(S(=O)(=O)Nc2cc(C(C(=O)OC(C)C)C(=O)C(F)(F)F)c(O)c3ccccc23)c(C)c1 (stereo not given)	Six1-Eya2 inh -77
O=[N+]([O-])c1ccc2c(c1Nc1ccccc1)=NC1(CCCCC1)N=2	CtBP-E1A inh inconclusive, Six1-Eya2 inh inconclusive
Cc1[nH]c2ccccc2c1/C=N/Nc1ccccc1[N+](=O)[O-]	CtBP-E1A inh inconclusive, Six1-Eya2 inh -69
CCOC(=O)c1cnc(Cc2ccccc2)[nH]c1=O	none
CC(=O)c1c(COC(=O)c2ccccc2Cl)nc2ccccc2[n+]1[O-]	none (no result: CtBP-E1A inh)
CCN(CC(=O)Nc1c(F)cccc1F)C(=O)CCCN1C(=O)c2cccc3cccc(c23)C1=O	none
Cn1c(SCCC#N)nnc1-c1ccccc1F	none
O=C(NCCN1CCN(Cc2ccccc2)CC1)C1c2ccccc2C(=O)N2CCc3ccccc3C12 (stereo not given)	none
Cc1ccc(C)c2c1CCCC2=O	none
CCOC(=O)CN1C(=O)C(C)(C)Oc2ccc(C(=O)NC(C)(C)CC)cc21	Akt phos inh -110.6%
Cc1ccc(C)c(NC(=O)CSc2nnc3n2CCCCC3)c1	none (no result: CtBP-E1A inh)
C[C@H](NC(=O)c1ccccc1)C(=O)Nc1nc(-c2ccccn2)cs1	CtBP-E1A inh -81, Six1-Eya2 inh -84
Cc1cc(Cl)c2oc(C(=O)N3CCN(C(=O)c4ccco4)CC3)c(C)c2c1	none

From PubChem
